8 sequences from PMC4081100, “A DNA-binding-site landscape and regulatory network analysis for NAC transcription factors in Arabidopsis thaliana” can be followed below.

Common to all, as to test: universal protein binding microarray (PBM); transcription factors of Arabidopsis thaliana; high values mean tight binding
Holding throughout (settings): protein: recombinant; tags: GST; chain copies: 2; dsDNA, one strand shown

Experiment [1] addresses T1, GST-ANAC092(1-176) (Arabidopsis thaliana, UniProt Q9FKA0 1-176).
T1 sequence: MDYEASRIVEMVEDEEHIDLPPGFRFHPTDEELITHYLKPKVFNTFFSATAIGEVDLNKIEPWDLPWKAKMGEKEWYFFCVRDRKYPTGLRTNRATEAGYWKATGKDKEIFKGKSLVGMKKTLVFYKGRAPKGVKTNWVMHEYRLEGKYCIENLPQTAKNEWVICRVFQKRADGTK
Put shortly:
(§1)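 Binding is expressed as the normalised enrichment score (E-score). Proteins carrying a GST tag, whether NAC-domain, full-length or DNA-binding-domain forms, were induced in cells, and zinc acetate was added for zinc-finger proteins. After purification on glutathione–Sepharose 4B and quantification by A280 or anti-GST western blot, each was applied in duplicate at 200 to 500 nM final to custom all-10-mer Agilent 4 × 180K arrays made double-stranded by primer extension. Gapped and ungapped 8-mers were scored.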

Experiment [2] deals with T2, GST-ANAC019 NAC domain (Arabidopsis thaliana, UniProt Q9C932 14-162).
T2 sequence: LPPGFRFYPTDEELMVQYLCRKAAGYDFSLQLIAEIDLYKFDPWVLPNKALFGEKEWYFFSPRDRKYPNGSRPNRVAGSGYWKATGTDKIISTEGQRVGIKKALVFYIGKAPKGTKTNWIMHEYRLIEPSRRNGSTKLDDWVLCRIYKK
Put shortly:
as §1

Experiment [3] deals with T3, GST-ANAC055(1-171) (Arabidopsis thaliana, UniProt Q9LDY8 1-171).
T3 sequence: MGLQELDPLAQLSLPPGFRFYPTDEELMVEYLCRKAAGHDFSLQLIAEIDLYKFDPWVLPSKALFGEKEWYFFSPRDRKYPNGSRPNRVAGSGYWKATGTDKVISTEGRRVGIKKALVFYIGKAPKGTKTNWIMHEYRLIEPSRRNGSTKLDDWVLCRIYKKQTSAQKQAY
The procedure, abridged: as §1

Experiment [4] has as its target T4, GST-ATAF1 NAC domain (Arabidopsis thaliana, UniProt Q39013 7-158).
T4 sequence: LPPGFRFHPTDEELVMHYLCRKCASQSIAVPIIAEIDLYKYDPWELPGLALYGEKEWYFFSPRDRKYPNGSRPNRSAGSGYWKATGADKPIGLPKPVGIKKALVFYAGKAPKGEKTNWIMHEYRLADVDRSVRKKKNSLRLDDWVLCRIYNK
The procedure, abridged: as §1

For experiment [5], the target named is T5, GST-ANAC092(1-285) full length (Arabidopsis thaliana, UniProt Q9FKA0 1-285).
T5 sequence: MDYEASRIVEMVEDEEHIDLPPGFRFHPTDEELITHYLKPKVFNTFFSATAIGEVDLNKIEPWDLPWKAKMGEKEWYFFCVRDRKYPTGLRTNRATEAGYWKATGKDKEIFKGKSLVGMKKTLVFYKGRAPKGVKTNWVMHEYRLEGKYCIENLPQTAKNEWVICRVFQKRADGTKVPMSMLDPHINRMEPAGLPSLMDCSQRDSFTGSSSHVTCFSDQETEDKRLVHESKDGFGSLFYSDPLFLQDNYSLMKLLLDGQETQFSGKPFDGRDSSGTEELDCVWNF
The procedure, abridged:
as §1

Experiment [6] addresses T6, GST-NAP(1-166) (Arabidopsis thaliana, UniProt O49255 1-166).
T6 sequence: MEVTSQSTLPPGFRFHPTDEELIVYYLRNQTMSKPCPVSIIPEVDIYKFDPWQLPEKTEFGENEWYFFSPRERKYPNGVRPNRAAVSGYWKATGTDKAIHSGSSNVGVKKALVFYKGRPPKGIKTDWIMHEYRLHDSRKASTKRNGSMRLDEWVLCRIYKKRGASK
Put shortly: as §1

Experiment [7] has as its target T7, GST-NST2(1-184) (Arabidopsis thaliana, UniProt Q9M274 1-184).
T7 sequence: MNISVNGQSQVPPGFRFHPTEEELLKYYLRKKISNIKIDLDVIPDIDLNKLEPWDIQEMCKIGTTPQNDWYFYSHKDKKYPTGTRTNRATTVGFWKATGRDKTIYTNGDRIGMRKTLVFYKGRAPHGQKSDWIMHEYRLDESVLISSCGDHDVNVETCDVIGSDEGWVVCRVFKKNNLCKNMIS
Put shortly:
as §1

The target of experiment [8] is T8, GST-SND1(1-203) (Arabidopsis thaliana, UniProt Q9LPI7 1-203).
T8 sequence: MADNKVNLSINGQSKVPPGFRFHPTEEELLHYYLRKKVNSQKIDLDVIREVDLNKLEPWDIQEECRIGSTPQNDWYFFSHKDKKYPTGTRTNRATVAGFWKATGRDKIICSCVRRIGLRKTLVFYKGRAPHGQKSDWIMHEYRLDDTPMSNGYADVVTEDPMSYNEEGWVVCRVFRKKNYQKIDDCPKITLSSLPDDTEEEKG
Put shortly:
as §1

Experiment [9] has as its target T9, GST-VND3 NAC domain (Arabidopsis thaliana, UniProt Q9FH59 12-162).
T9 sequence: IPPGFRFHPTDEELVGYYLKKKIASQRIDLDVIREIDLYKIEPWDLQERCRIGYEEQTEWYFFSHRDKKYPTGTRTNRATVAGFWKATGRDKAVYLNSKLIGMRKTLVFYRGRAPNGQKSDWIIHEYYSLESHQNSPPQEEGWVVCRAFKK
The procedure, abridged: as §1

Experiment [10] concerns the target T10, GST-VND7 NAC domain (Arabidopsis thaliana, UniProt Q9C8W9 9-158).
T10 sequence: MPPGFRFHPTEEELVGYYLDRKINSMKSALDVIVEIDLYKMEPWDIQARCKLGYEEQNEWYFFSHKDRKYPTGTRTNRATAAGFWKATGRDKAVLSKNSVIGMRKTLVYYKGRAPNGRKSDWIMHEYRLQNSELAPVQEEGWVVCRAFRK
The procedure, abridged: as §1

In experiment [11] the target is GST-NTL6(1-168) (Arabidopsis thaliana, UniProt Q9SCK6 1-168). Put shortly:
as §1

The target of experiment [12] is T11, GST-NTL8 NAC domain (Arabidopsis thaliana, UniProt Q9XIN7 14-156).
T11 sequence: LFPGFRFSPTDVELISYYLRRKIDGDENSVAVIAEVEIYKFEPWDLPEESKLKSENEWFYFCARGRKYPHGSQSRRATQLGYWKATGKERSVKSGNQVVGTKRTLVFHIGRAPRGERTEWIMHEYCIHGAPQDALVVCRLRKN
Put shortly:
as §1

Chain of GST-NTL6(1-168) (Q9SCK6 1-168): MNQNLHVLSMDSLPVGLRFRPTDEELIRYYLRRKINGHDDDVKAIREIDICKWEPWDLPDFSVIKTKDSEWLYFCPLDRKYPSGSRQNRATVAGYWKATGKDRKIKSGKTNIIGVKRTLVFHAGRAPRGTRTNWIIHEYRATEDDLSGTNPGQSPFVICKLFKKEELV

As for GACGTGTA, the binding signal stood at 0.409 E-score in experiment [1]; 0.354 E-score in [2]; 0.341 E-score in [3]; 0.291 E-score in experiment [4]; 0.437 E-score in experiment [5]; 0.327 E-score in experiment [6]. In addition, the binding signal worked out at 0.193 E-score in experiment [7], 0.229 E-score in experiment [8], 0.354 E-score in [9] and 0.338 E-score in experiment [10].

Take ACGCTAAC: the binding signal in experiment [1] amounted to 0.43 E-score; in experiment [2], 0.143 E-score; in [3], 0.0694 E-score; in [4], 0.142 E-score; in experiment [5], 0.457 E-score; in [6], 0.0585 E-score. Further, the binding signal in experiment [7] worked out at 0.289 E-score; in experiment [8], 0.454 E-score; in experiment [9], 0.127 E-score; in [10], 0.113 E-score.

For the sequence ACGCAAGC, the binding signal in [1] was 0.466 E-score; in experiment [2], 0.35 E-score; in experiment [3], 0.295 E-score; in experiment [4], 0.148 E-score; in experiment [5] it was 0.478 E-score; in experiment [6] it was 0.294 E-score. In addition, the binding signal in [7] is 0.299 E-score; in experiment [8], 0.417 E-score; in [9] it was 0.344 E-score; in experiment [10], 0.332 E-score.

On to AAGGGAAA, for which the binding signal was determined as 0.195 E-score in [1]; 0.166 E-score in [11]; 0.166 E-score in experiment [4]; 0.0848 E-score in experiment [5]; 0.476 E-score in experiment [12]; 0.117 E-score in experiment [8]. Besides, the binding signal in experiment [9] was 0.0609 E-score; in experiment [10], 0.0885 E-score.

Turning to GAGGAAAA, the binding signal stood at 0.152 E-score in [1]; 0.188 E-score in experiment [11]; 0.1 E-score in experiment [4]; 0.152 E-score in experiment [5]; 0.402 E-score in [12]; 0.142 E-score in experiment [8]. Besides, the values for the binding signal in [9] and in experiment [10] were 0.12 E-score and 0.114 E-score, respectively.

On to TAAGAAAA, for which the binding signal in experiment [1] amounted to 0.215 E-score; in experiment [11] it was 0.454 E-score; in experiment [3] it was 0.129 E-score; in experiment [4], 0.193 E-score; in experiment [5] it was 0.269 E-score; in experiment [7] it was 0.235 E-score. Further, the binding signal is 0.216 E-score in experiment [12], 0.301 E-score in [8], 0.137 E-score in experiment [9] and 0.181 E-score in experiment [10].

As for TAAAGCAA, the binding signal in experiment [1] is 0.138 E-score; in experiment [11], 0.134 E-score; in experiment [5], 0.293 E-score; in experiment [7], 0.262 E-score; in experiment [12] it was 0.15 E-score; in [8] it was 0.42 E-score. The binding signal in [9] amounted to 0.135 E-score; in experiment [10] it was 0.228 E-score.

For the sequence AGAGGAAA, the binding signal stood at 0.115 E-score in experiment [1]; 0.126 E-score in experiment [11]; 0.0666 E-score in experiment [4]; 0.0695 E-score in experiment [5]; 0.45 E-score in [12]; 0.144 E-score in experiment [8]. The binding signal in experiment [9] amounted to 0.0951 E-score; in experiment [10], 0.0583 E-score.
